The supplement of paper PMC10646978
± gives the standard deviation.

Columns and labels:
Details in all cases: modulator concentration 10 µM
[1] = system: RAW-Dual (murine macrophage reporter line); assay: NF-kB reporter (SEAP) activity fold change vs agonist alone; higher = enhanced NF-kB activity
Summary of the method: (§1)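 Compound reached 10 μM final in each well by pin transfer, onto RAW-Dual murine macrophage reporter cells seeded at 50 000 per well in 384-well plates. After 1 hour at 37 °C, the cells were stimulated overnight with a PRR agonist. SEAP in the supernatant was read with QUANTI-Blue at 620 nm absorbance for NF-κB, and Lucia luciferase was read with QUANTI-Luc luminescence for IRF. Each signal was turned into fold change against the mean agonist-only control on the same plate, and two replicate plates were averaged with propagated errors.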

[2] = system: RAW-Dual (murine macrophage reporter line); assay: IRF reporter (Lucia luciferase) activity fold change vs agonist alone; higher = enhanced IRF activity
Summary of the method: as §1

[3] = system: RAW-Dual (murine macrophage reporter line); assay: viability score (confluency relative to resting cells, overnight) (fraction); higher = more viable, active = viable (0.7 or more)
Summary of the method: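 RAW-Dual macrophages in 384-well plates were incubated overnight with compound, final concentration 10 μM. Confluency images from IncuCyte were processed in IncuCyte software into two masks covering all imaged wells. The viability score is each well's confluency relative to resting cells, and a compound met the cutoff when both masks exceeded 70% of resting cells.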

[4] = agonist: CpG ODN 1826 0.5 ug/mL

| Structure (SMILES) | NF-kB reporter [1, 4] | NF-kB reporter ([1]; agonist: LPS 0.1 ug/mL) | NF-kB reporter ([1]; agonist: MPLA […]) | IRF reporter ([2]; agonist: 3'3'-cGAMP 10 ug/mL) | IRF reporter ([2]; agonist: LPS 0.1 ug/mL) | IRF reporter ([2]; agonist: MPLA […]) | viability score [3] |
| --- | --- | --- | --- | --- | --- | --- | --- |
| Cc1sc2ncnc(Nc3ccc(F)cc3)c2c1C | 0.813 ± 0.035 | 0.948 ± 0.11 | 1.22 ± 0.071 | 0.739 ± 0.034 | 0.935 ± 0.19 | 1.07 ± 0.27 | 0.981 (active) |
| COC(=O)C1C(=O)CC(C)(O)C(C(=O)OC)C1c1ccc2c(c1)OCO2 (stereo not given) | 1.03 ± 0.088 | 1.08 ± 0.081 | 0.958 ± 0.085 | 1 ± 0.038 | 1.57 ± 0.16 | 1.14 ± 0.11 | 0.989 (active) |
| O=c1ncnc2[nH][nH]cc1-2 | 0.832 ± 0.071 | 0.865 ± 0.043 | 1.13 ± 0.13 | 0.979 ± 0.059 | 1.17 ± 0.07 | 1.31 ± 0.15 | 1.02 (active) |
| CCN(CC)CCOC(=O)C(Cc1cccc2ccccc12)CC1CCCO1.O=C(O)C(=O)O (stereo not given) | 0.672 ± 0.21 | 1.05 ± 0.061 | 0.998 ± 0.11 | 0.491 ± 0.026 | 1.12 ± 0.2 | 1.27 ± 0.13 | 0.977 (active) |
| N#Cc1nc(-c2ccc(COc3ccccc3)o2)oc1N1CCc2ccccc2C1 | 0.987 ± 0.049 | 1.13 ± 0.089 | 0.896 ± 0.05 | 0.964 ± 0.078 | 1 ± 0.16 | 0.989 ± 0.38 | 1.01 (active) |
| C[C@@H](O)[C@H]1C(=O)N2C(C(=O)O)=C(SCCNC=N)C[C@H]12 [Prestw-519] | 1.17 ± 0.11 | 0.986 ± 0.13 | 0.951 ± 0.036 | 0.981 ± 0.043 | 0.96 ± 0.044 | 0.928 ± 0.092 | 0.994 (active) |
| O=C(CCCN1CCC(O)(c2ccc(Cl)cc2)CC1)c1ccc(F)cc1 | 0.827 ± 0.13 | 0.893 ± 0.074 | 1.12 ± 0.098 | 1.05 ± 0.071 | 1.36 ± 0.092 | 1.38 ± 0.13 | 1.01 (active) |
| O=C(O)c1ccccc1 | 1.07 ± 0.21 | 1.24 ± 0.38 | 0.974 ± 0.089 | 0.933 ± 0.029 | 1.46 ± 0.34 | 1.33 ± 0.1 | 0.998 (active) |
| Cc1cccc(Oc2ccc(NC(=O)c3ccco3)cc2)c1C | 0.683 ± 0.049 | 0.992 ± 0.12 | 1.12 ± 0.049 | 0.483 ± 0.054 | 0.965 ± 0.085 | 1.44 ± 0.22 | 0.991 (active) |
| CC(=O)N=c1sc(S(N)(=O)=O)nn1C [Prestw-802] | 1.06 ± 0.11 | 0.991 ± 0.098 | 1.02 ± 0.12 | 0.986 ± 0.031 | 1.26 ± 0.15 | 1.39 ± 0.19 | 1.03 (active) |
| COc1ccc2c(c1)c(CC(=O)OCC(=O)O)c(C)n2C(=O)c1ccc(Cl)cc1 | 0.844 ± 0.16 | 1.06 ± 0.33 | 0.835 ± 0.053 | 0.938 ± 0.029 | 1.15 ± 0.25 | 1.07 ± 0.11 | 0.985 (active) |
| Cc1ccc(C2(c3ccc(C)cc3)CC2C(=O)Nc2ccccc2)cc1 (stereo not given) | 0.728 ± 0.079 | 0.905 ± 0.12 | 1.51 ± 0.071 | 0.541 ± 0.031 | 0.835 ± 0.12 | 0.654 ± 0.12 | 0.992 (active) |
| COc1ccc(OC)c(-c2csc(NC(=O)C3CC3)n2)c1 | 1.11 ± 0.068 | 0.972 ± 0.08 | 1 ± 0.034 | 0.935 ± 0.043 | 1.01 ± 0.061 | 1.13 ± 0.12 | 0.994 (active) |
| COc1cc2c(cc1Cc1cccc(Cl)c1F)c(=O)c(C(=O)O)cn2[C@H](CO)C(C)C | 0.941 ± 0.14 | 1.04 ± 0.27 | 1.25 ± 0.085 | 0.822 ± 0.026 | 1.13 ± 0.12 | 0.848 ± 0.079 | 0.936 (active) |
| CCOc1cc(CC(=O)N[C@@H](CC(C)C)c2ccccc2N2CCCCC2)ccc1C(=O)O | 1.24 ± 0.23 | 1.11 ± 0.23 | 0.956 ± 0.055 | 0.897 ± 0.039 | 1.22 ± 0.32 | 1.26 ± 0.18 | 0.683 (inactive) |
